The source of these data is PubChem BioAssay (EPA / NIEHS).

Structures are written as SMILES. Where “and” joins values, the source holds several entries; their conditions need not be identical. Equal entries are not always repeated. A structure can be active in one record and inactive in another. Calls of active or inactive are those of the source. How the source made its calls: active means hit-call score of the fitted dose curve at least 0.9, where 1 is the maximum; inactive means score below 0.9.

Assay [1] can be described thus: IUF_NPC2c_oligodendrocyte_migration_120hr: Leibniz Research Institute for Environmental Medicine (IUF) 120-hour Neural Progenitor Cell Migration Assay for Oligodendrocyte Migration (NPC2c) (AID 2284297).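 Further: O4-positive oligodendrocyte migration distance divided by radial glia migration distance.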 The method, boiled down: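 Using fetal brain neural progenitor spheres differentiating in N2 medium at 37C, compounds were present for 120 h. Oligodendrocyte migration distance, normalized to radial glia migration, was measured from imaged O4 staining.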

Assay [2] in a line: IUF_NPC2a_radial_glia_migration_120hr: Leibniz Research Institute for Environmental Medicine (IUF) 120-hour Neural Progenitor Cell Migration Assay for Radial Glia Migration (NPC2a) (AID 2284298). The method, boiled down: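 Exposure of 0.3 mm primary hNPC spheres runs day 0 to 120 h with a half-volume medium change at day 3. Fixed cells get Hoechst staining; high-content analysis of nuclear positions yields radial glia migration distance per well, compared against DMSO controls.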

A short description of assay [3]: IUF_NPC2a_radial_glia_migration_72hr: Leibniz Research Institute for Environmental Medicine (IUF) 72-hour Neural Progenitor Cell Migration Assay for Radial Glia Migration (NPC2a) (AID 2284299). The method, boiled down: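 Spheres of human primary neural progenitors migrate on poly-D-lysine/laminin under compound exposure at 37C, 5% CO2. The 72 h radial glia migration distance comes from brightfield images, measured manually.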

A short description of assay [4]: IUF_NPC2b_neuronal_migration_120hr: Leibniz Research Institute for Environmental Medicine (IUF) 120-hour Neural Progenitor Cell Migration Assay for Neuron Migration (NPC2b) (AID 2284300). The method in brief:
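Fetal human NPC spheres migrate on PDL/laminin during 120 h compound treatment; neuronal migration distance, glia-normalized, scored versus DMSO control.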

Assay [5] in a line: IUF_NPC3_neuronal_differentiation_120hr: Leibniz Research Institute for Environmental Medicine (IUF) 120-hour Neuronal Differentiation Assay (NPC3) (AID 2284301). The method in brief: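 Value is percent TUBB3-positive neurons among Hoechst-stained nuclei in the migration area, scored by trained CNN after 120 h differentiation. Primary hNPC spheres on poly-D-lysine/laminin, N2 medium, continuous dosing from day 0, half-refeed day 3; DMSO reference.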

Read-out in assay [6]: Intercellular Adhesion Molecule 1 (ICAM1), ICAM1 (gene 3383)
Nature of the assay: BSK_BE3C_ICAM1: BioMAP Diversity Plus: BE3C Assay for Intercellular Adhesion Molecule 1 (ICAM1) Biomarker Activity (AID 2284278).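 On outcome: cell-surface ICAM-1 protein level quantified by ELISA.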 To be noted: primary human bronchial epithelial cells. The method, boiled down:
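hu bronchial epithelial primary cells, 24 h cpd exposure, ICAM-1 ELISA; gain-of-signal fit vs DMSO baseline.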

Read-out in assay [7]: Interferon-inducible T-cell alpha chemoattractant (ITAC), CXCL11 (gene 6373)
In words: BSK_BE3C_ITAC: BioMAP Diversity Plus: BE3C Assay for Interferon-inducible T-cell alpha chemoattractant (ITAC) Biomarker Activity (AID 2284279). To be noted: primary human bronchial epithelial cells. The method, boiled down:
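Steps: dose human bronchial epithelial cells with chemical; incubate 24 h; measure I-TAC by ELISA; fit endpoint in positive direction against DMSO control. Cytotoxicity was checked in parallel cultures by SRB staining at harvest.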

Read-out in assay [8]: Interleukin-8 (IL8), CXCL8 (gene 3576)
Nature of the assay: BSK_BE3C_IL8: BioMAP Diversity Plus: BE3C Assay for Interleukin-8 (IL8) Biomarker Activity (AID 2284280). To be noted: primary human bronchial epithelial cells. The method in brief: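 Primary human bronchial epithelial cells (BE3C system) were exposed to test chemical for 24 h, and IL-8 levels were then measured by ELISA. Activity was fitted in the positive (gain-of-signal) direction against a DMSO negative-control baseline.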

Read-out in assay [9]: Epidermal growth factor receptor (EGFR), EGFR (gene 1956)
Nature of the assay: BSK_BE3C_EGFR: BioMAP Diversity Plus: BE3C Assay for Epidermal growth factor receptor (EGFR) Biomarker Activity (AID 2284281). To be noted: primary human bronchial epithelial cells. The method, boiled down:
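Human primary bronchial epithelial cells were exposed to compound for 24 h, and cell-surface EGFR was then quantified by ELISA. Activity was fitted in the positive direction against the DMSO vehicle baseline.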

Read-out in assay [10]: KRT18 (gene 3875)
Nature of the assay: BSK_BE3C_Keratin818: BioMAP Diversity Plus: BE3C Assay for Keratin 818 Biomarker Activity (AID 2284282). The note with it: primary human bronchial epithelial cells. The method, boiled down: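 In this multiplexed primary-cell system, bronchial epithelial cells were dosed and harvested at 24 h. Keratin 8/18 was determined by ELISA and analysed for increases over DMSO controls.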

Read-out in assay [11]: Matrix Metallopeptidase 9 (MMP9), MMP9 (gene 4318)
Nature of the assay: BSK_BE3C_MMP9: BioMAP Diversity Plus: BE3C Assay for Matrix Metallopeptidase 9 (MMP9) Biomarker Activity (AID 2284283). To be noted: primary human bronchial epithelial cells. The method in brief:
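Endpoint is the ELISA MMP-9 signal in human primary bronchial epithelial cultures taken 24 h after chemical dosing. DMSO serves as negative control and baseline, with gain-of-signal fitting.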

Read-out in assay [12]: Plasminogen activator inhibitor-1 (PAI1), SERPINE1 (gene 5054)
Nature of the assay: BSK_CASM3C_PAI1: BioMAP Diversity Plus: CASM3C Assay for Plasminogen activator inhibitor-1 (PAI1) Biomarker Activity (AID 2284284).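 Further: PAI-1 protein level measured by ELISA 24 h after dosing.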 To be noted: primary human coronary artery smooth muscle cells.

Read-out in assay [13]: Monocyte Chemoattractant Protein-1 (MCP1), CCL2 (gene 6347)
In words: BSK_hDFCGF_MCP1: BioMAP Diversity Plus: hDFCGF Assay for Monocyte Chemoattractant Protein-1 (MCP1) Biomarker Activity (AID 2284285). The note with it: primary human foreskin fibroblasts. The method in brief:
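MCP-1 ELISA readout was taken 24 hours after dosing primary human dermal fibroblasts in the hDFCGF system, with DMSO as baseline. Parallel sulforhodamine B staining of total protein tracked overt cytotoxicity.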

Read-out in assay [14]: Intercellular Adhesion Molecule 1 (ICAM1), ICAM1 (gene 3383)
Nature of the assay: BSK_hDFCGF_ICAM1: BioMAP Diversity Plus: hDFCGF Assay for Intercellular Adhesion Molecule 1 (ICAM1) Biomarker Activity (AID 2284287). The note with it: primary human foreskin fibroblasts. The method in brief: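 ICAM-1 ELISA readout 24 h after dosing, DMSO as baseline, in human dermal foreskin fibroblast cultures. Cytotoxicity checked in parallel wells by SRB staining (0.1% SRB, 10% TCA fixation, 560 nm).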

Read-out in assay [15]: TIMP metallopeptidase inhibitor 2 (TIMP2), TIMP2 (gene 7077)
In words: BSK_hDFCGF_TIMP2: BioMAP Diversity Plus: hDFCGF Assay for TIMP metallopeptidase inhibitor 2 (TIMP2) Biomarker Activity (AID 2284289). The note with it: primary human foreskin fibroblasts. The method, boiled down: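 Primary human foreskin fibroblasts in the hDFCGF system, dosed for 24 h; TIMP-2 level measured by ELISA, fitted in the positive direction against DMSO; cytotoxicity checked in parallel by sulforhodamine B total protein staining.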

Read-out in assay [16]: Thrombomodulin, THBD (gene 7056)
In words: BSK_LPS_Thrombomodulin: BioMAP Diversity Plus: LPS Assay for Thrombomodulin Biomarker Activity (AID 2284296). To be noted: primary human HUVEC with PBMC. The method, boiled down: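 Thrombomodulin on the surface of LPS-activated endothelial/PBMC co-cultures was quantified by ELISA at 24 hours post-dosing, with DMSO as baseline. Parallel SRB total-protein staining flagged overt cytotoxicity.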

Read-out in assay [17]: Decorin, DCN (gene 1634)
In words: BSK_MyoF_Decorin: BioMAP Diversity Plus: MyoF Assay for Decorin Biomarker Activity (AID 2284265). To be noted: primary human lung fibroblasts. The method in brief:
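In this multiplexed fibroblast system, secreted or surface decorin is detected by ELISA one day after dosing, with increases scored against the DMSO vehicle.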

The nature of assay [18]: BSK_MyoF_SRB: Viability Assessment in the BioMAP Diversity Plus: MyoF Assay (AID 2284267).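 Further: total protein by SRB absorbance in parallel cultures as cytotoxicity measure; cells assessed 24 h after compound addition.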 To be noted: primary human lung fibroblasts. The method in brief: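 In this viability endpoint, fibroblasts from human lung are treated for 24 h, TCA-fixed, SRB-stained (0.1%) and read at 560 nm. Gain of signal relative to DMSO defines activity.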
Read-out in assay [19]: Matrix Metallopeptidase 1 (MMP1), MMP1 (gene 4312)
In words: BSK_MyoF_MMP1: BioMAP Diversity Plus: MyoF Assay for Matrix Metallopeptidase 1 (MMP1) Biomarker Activity (AID 2284268). The note with it: primary human lung fibroblasts. The method, boiled down:
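Fibroblasts from human lung receive compound for 24 h before ELISA quantitation of MMP1. DMSO serves as baseline, and the endpoint is fitted for signal gain.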

Read-out in assay [20]: TIMP metallopeptidase inhibitor 1 (TIMP1), TIMP1 (gene 7076)
In words: BSK_MyoF_TIMP1: BioMAP Diversity Plus: MyoF Assay for TIMP metallopeptidase inhibitor 1 (TIMP1) Biomarker Activity (AID 2284269). The note with it: primary human lung fibroblasts. The method in brief: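 Primary human lung fibroblasts, MyoF multiplex system; chemical exposure 24 h; TIMP-1 by ELISA; positive fitting direction vs DMSO control.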

`Nc1ncn([C@@H]2O[C@H](CO)[C@@H](O)[C@H]2O)c(=O)n1`: the result in [1], in assay [2], in assay [3], in [4] and in [5] was inactive.
For `CCCCC(CC)COCC1CO1` (centres undefined), the outcome in assay [6], in assay [7], in assay [8], in assay [9], in [10] and in [11] was inactive. Also, the result in assay [12], in assay [13], in assay [14], in [15] and in assay [16] was inactive.
For the compound `O=Nc1ccc(O)cc1`, the outcome in [17], in assay [18], in assay [19] and in assay [20] was inactive.
The AC50 is the midpoint of the concentration-response curve, whichever way the signal moves. As for `Nc1ccc(N)c(Cl)c1`, the result in assay [6], in assay [7], in assay [8], in assay [9], in assay [10] and in [12] was inactive. Besides, the outcome in assay [14] and in assay [16] was inactive. Further, the AC50 in assay [8] was 5.71 µM (active); in [11], 15.2 µM (active) and 7.82 µM (active); in assay [13], 28.9 µM (active); in [15] it was 28.1 µM (active) and 28.9 µM (active).
Consider `COCc1c(C(C)C)nc(C(C)C)c(/C=C/[C@@H](O)C[C@@H](O)CC(=O)O)c1-c1ccc(F)cc1`, for which the outcome in assay [17] and in assay [20] was inactive. In addition, the AC50 in assay [19] is 0.0515 µM (active).
Regarding `O=C(Nc1ccccc1SSc1ccccc1NC(=O)c1ccccc1)c1ccccc1`, the outcome in assay [17], in assay [18], in assay [19] and in assay [20] was inactive.
`O=C(c1ccc(O)cc1)c1ccc(O)cc1O`: the result in [6], in assay [7], in [8], in assay [9], in assay [10] and in assay [12] was inactive. Moreover, the outcome in [13], in assay [14], in assay [15] and in assay [16] was inactive. Besides, the AC50 in assay [11] was 20 µM (active) and 9.6 µM (active).
For `C/C=C\C/C=C/CCCCCCCCOC(C)=O`, the outcome in assay [17], in [18], in assay [19] and in assay [20] was inactive.
With `CC1OC1C1CCC2(C)OC2C1` (centres undefined), the outcome in [17], in [18], in assay [19] and in [20] was inactive.
On to `CCO[Si](CCCN=C=O)(OCC)OCC`, for which the outcome in [17], in assay [18], in assay [19] and in assay [20] was inactive.
Take `CCCCNc1ccc(NCCCC)c2c1C(=O)c1ccccc1C2=O`: the outcome in assay [17], in assay [18], in assay [19] and in assay [20] was inactive.
On to `O=C(Cl)c1cc(C(=O)Cl)cc(C(=O)Cl)c1`, for which the outcome in [17] was inactive. In addition, the AC50 in assay [18] was 34.7 µM (active); in [19], 31.9 µM (active); in assay [20], 31.2 µM (active).
Take `CCCCC/C=C\C/C=C\CCCCCCCC(=O)OC`: the outcome in assay [17], in assay [18] and in assay [20] was inactive. For the same compound, the AC50 in assay [19] is 31.2 µM (active).
Regarding `CCOC(=O)c1ccccc1C(=C1C=C(Br)C(=O)C(Br)=C1)c1cc(Br)c(O)c(Br)c1`, the AC50 in assay [6] is 5.49 µM (active) and 5.66 µM (active); in assay [7] it was 3.9 µM (active) and 3.63 µM (active); in assay [8] it was 7.85 µM (active) and 7.6 µM (active); in assay [10] it was 3.98 µM (active) and 4.84 µM (active); in [11], 4.52 µM (active) and 2.5 µM (active); in [13] it was 3.51 µM (active) and 3.62 µM (active). The AC50 in [14] was 4.29 µM (active) and 4.91 µM (active); in assay [15] it was 3.49 µM (active) and 3.46 µM (active); in assay [16], 10.3 µM (active). The result in assay [9], in [12] and in assay [16] was inactive.
For the compound `C=CCOCC(O)CCl` (centres undefined), the outcome in assay [17], in [18], in assay [19] and in assay [20] was inactive.
As to `CCCCCCCCCCCCCCCC[N+](C)(C)CC`, the AC50 in assay [17] was 5.5 µM (active); in assay [18], 1.39 µM (active); in assay [19], 9.34 µM (active); in assay [20], 2.73 µM (active).
On to `C=CCOc1c(Br)cc(Br)cc1Br`, for which the result in assay [17] and in assay [19] was inactive. In addition, the AC50 in assay [18] is 27.7 µM (active); in [20] it was 31.2 µM (active).
For `CCO[Si](C)(OCC)OCC`, the result in assay [6], in assay [7], in assay [8], in assay [9], in [10] and in assay [11] was inactive. The result in [12], in [13], in assay [14], in assay [15] and in assay [16] was inactive.
